GLS inhibitor – inhibitors of human glutaminase (GLS); O94925; GLS enzymatic activity, qHTS titration; Potency, µM (top dose mostly 45.5 µM), inactives show top-dose activity change, negative = inhibition, actives largely listed as inhibitors; 410,000 tested, 0.21% active; AID 624170; note: potency is the fitted concentration of half-maximal effect; % is set by controls: 0 for no effect and ±100 for the full control effect
Target sequence (O94925 whole entry, looked up): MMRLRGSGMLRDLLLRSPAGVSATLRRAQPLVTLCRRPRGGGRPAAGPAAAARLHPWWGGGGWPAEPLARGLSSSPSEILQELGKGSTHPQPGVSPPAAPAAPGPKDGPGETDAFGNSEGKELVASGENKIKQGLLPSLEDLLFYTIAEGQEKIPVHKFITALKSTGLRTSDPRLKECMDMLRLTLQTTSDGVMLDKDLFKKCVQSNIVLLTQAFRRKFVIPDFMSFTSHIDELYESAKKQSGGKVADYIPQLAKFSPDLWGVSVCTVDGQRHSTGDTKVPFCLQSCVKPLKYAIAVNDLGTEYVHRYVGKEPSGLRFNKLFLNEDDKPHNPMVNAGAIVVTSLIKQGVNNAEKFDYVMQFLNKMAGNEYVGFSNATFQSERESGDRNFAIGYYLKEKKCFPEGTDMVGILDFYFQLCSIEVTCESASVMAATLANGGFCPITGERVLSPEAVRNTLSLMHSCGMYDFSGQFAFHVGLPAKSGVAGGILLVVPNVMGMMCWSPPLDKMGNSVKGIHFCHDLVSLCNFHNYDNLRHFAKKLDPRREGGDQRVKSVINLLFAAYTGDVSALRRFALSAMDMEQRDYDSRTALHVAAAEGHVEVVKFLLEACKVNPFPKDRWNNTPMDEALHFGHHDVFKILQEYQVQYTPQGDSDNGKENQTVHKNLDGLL
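Compounds were pin-transferred onto hKGA, after which L-glutamine (1 mM solution) and a detection mix of glutamate oxidase, HRP and Amplex Red were added. Initial and 30 min RT fluorescence reads were collected.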
KCNH2 WT inh – KCNH2 (human, wildtype) channel inhibition. activity change, % at 1.84 µM. 340,000 tested, 0.37% active. Q12809. AID 720551. U2OS, BacMam KCNH2, thallium flux FluxOr; hits give low values;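 active = maximum activity change below -70%; inconclusive = maximum activity change between -70% and -50%; inactive = maximum activity change above -50%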; note: % is set by controls: 0 for no effect and ±100 for the full control effect
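U2OS cells were transduced with wild-type KCNH2 virus (2.03 x 10^8 / mL) for 4 h at room temperature, then cultured overnight at 37 C. Thallium flux was read with FluxOr dye. Rate constants were normalized to DMSO controls.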
HEK293 tox – cytotoxicity counter-screen for GLP-1 receptor inverse agonists | HEK293 cAMP-luciferase reporter cells, luminescence, 24 h | Potency, µM (top dose mostly 38.3 µM), without a hit: at the top dose activity change, negative = inhibition, actives largely listed as inhibitors | 410,000 tested, 0.13% active | AID 624418;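 note: loss of luciferase light is scored as toxicity; potency is the fitted concentration of half-maximal effect; % is set by controls: 0 for no effect and ±100 for the full control effect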
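Seeding density was 200 cells/uL; after overnight-length (12 h) culture, 23 nL compounds went on for 24 h at 37 °C. Readout used a luciferase detection reagent, luminescence taken after 12 min at room temperature.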
GLP-1R inv ag – acts as inverse agonist at human GLP-1 receptor; P43220; HEK293 GLP-1R CRE-luciferase, luminescence, 24 h; GLP-1R form is constitutively active; Potency, µM (series often up to 38.3 µM), for inactives: at the highest dose activity change, negative = inhibition, hits mostly inhibitors; 410,000 tested, 1.6% active; AID 624417; note: potency is the fitted concentration of half-maximal effect; % is set by controls: 0 for no effect and ±100 for the full control effect; nearly all actives have a fitted effect of over 55% in size
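Using stably transfected HEK293 (constitutively active GLP-1R, cAMP-luciferase reporter), compounds were incubated 24 hr and luciferase measured by luminescence.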
GLP1R ag – agonists of human GLP-1 receptor. 380,000 tested, 0.007% active. Potency, µM (top dose mostly 45.6 µM), for the others: at the top dose activation, usual class: activators. HEK293 GLP-1R CRE-luciferase, luminescence, 4-6 h; cells express a hypersensitive GLP-1R form. P43220. AID 624172; note: potency is the fitted concentration of half-maximal effect; % of control where 0% means no effect
KCNH2 3.1 inh – inhibitors of human KCNH2 3.1 potassium channel isoform; U2OS KCNH2 3.1, thallium flux FluxOr; hits give low values; activity change, % (tested at about 1.8 µM); 340,000 tested, 0.95% active; AID 720553;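 active = maximum activity change below -70%; inconclusive = maximum activity change from -70% to -50%; inactive = maximum activity change above -50%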;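 note: thallium influx rate constant from kinetic fluorescence after stimulation buffer; % is set by controls: 0 for no effect and ±100 for the full control effect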
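Steps: virus added to U2OS suspension (4 h, RT, dark); medium with 10% FBS added, cells plated, 37 C overnight; FluxOr/Red40 loading buffer 45 min RT; stimulation buffer, 2 min kinetic read; rate constant normalized.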
Numbers without * were called inactive; i = inactive; ? = inconclusive; . = no result given; [ ] = another dose, or the depositor's remark. Most compounds without a hit are left out; they make up all but 2.8% or so of the library. Unless noted, calls come from the whole dose curve; as a rule, active = well fitted curve in the direction sought with a large enough effect; inconclusive = small, poorly fitted or top-dose-only effect, or another doubt; inactive = no such curve, though single readings can be large; an effect the other way counts as inactive or inconclusive.

SMILES	GLS inhibitor	KCNH2 WT inh	HEK293 tox	GLP-1R inv ag	GLP1R ag	KCNH2 3.1 inh
CCCC(=O)NC(=S)Nc1ccc(S(=O)(=O)N2CCc3ccccc32)cc1	0%	1	-30%	8.9µM*	19%	-8
COc1ccc(CN(C)[C@H]2C[C@H]3c4[nH]c5ccccc5c4CCN3C[C@H]2[C@H](C)O)cc1	0%	-48	-10%	?	0%	-81*
Cc1ccc(S(=O)(=O)NCCSCc2ccccc2)cc1	2%	4	70%	?	7%	13
CCOc1ccc(C(=O)Nc2ccc(NC(=O)c3cccs3)cc2)cc1[N+](=O)[O-]	-2%	-81*	14%[1.53 µM]	9%	-10%	-99*
CC(C)(C)OC(=O)N1CCC(c2c(C(=O)NCCN3CCC(Cc4ccccc4)CC3)cnn2-c2cccc(Cl)c2)CC1	2%	.	-14%	?	.	.
Clc1ccc(-c2noc(-c3cccnc3N3CCN(c4ccccc4)CC3)n2)cc1	-4%	.	0%	2%	.	.
CCOc1ccc2nc(N3CCCC(C(=O)Nc4ccc(Br)c(C)c4)C3)sc2c1 (centres undefined)	-1%	.	0%	13%	.	.
CN(Cc1ccccc1)c1ncnc2[nH]ncc12	-11%	-2	11%	58%	13%	1
COc1ccc(S(=O)(=O)N2CCN(C(=O)c3cc(-c4ccc(Br)cc4)n[nH]3)CC2)cc1OC	0%	18	-13%	?	-2%	-6
CCOC(=O)C1=C(CNCCc2ccc(Cl)cc2)NC(=O)NC1c1ccc2c(c1)OCO2 (centres undefined)	-4%	24	-22%	6.3µM*	4%	.
O=C(NCc1nc2ccccc2[nH]1)C1=C[C@@H](c2ccc(Br)cc2)C[C@@H](OCc2ccc(CO)cc2)O1	5%	10	-9%	?	-1%	-97*
CN(Cc1ccccc1)C(=S)NC(=O)c1ccc(-c2ccccc2)cc1	-14%	-27	?	2%	7%	-18
COc1ccc(S(=O)(=O)N2CCCN(CC(=O)Nc3ccc(OC)cc3OC)CC2)cc1	3%	.	-14%	9%	.	.
O=[N+]([O-])c1ccc(/C=N/N2CCN(Cc3ccccc3)CC2)cc1	1%	-9	-12%	?	4%	-80*
CN1C(=O)Cc2cc(S(=O)(=O)N3CCN(c4cccc(C(F)(F)F)c4)CC3)ccc21	0%	-3	3%	20%	0%	-19
CCOC(=O)[C@H]1[C@H]2COc3ccc(Cl)cc3[C@@H]2N2C(=O)c3cc(F)c(F)cc3NC(=O)[C@@]12C	-1%	11	6%	10µM*	3%	-194*
CC1=C(C(=O)Nc2cccc(C(F)(F)F)c2)C2(CCCCCC2)OC1=O	-21%	.	-12%	?	.	.
CC(C)C[C@@H](CN1CCC[C@@H]1CN1C(=S)NC[C@@H]1Cc1ccccc1)N1C[C@H](Cc2ccc(O)cc2)N(CC2CCCCC2)C1=S	2%	.	1%	29%	0%	.
CC(=O)Nc1c2c(nn1-c1ccc(Cl)cc1)CSC2	-1%	7	-3%	14%	1%	14
COc1cccc(NC(=O)N2CCN(c3nc(-c4cccc(OC)c4)cs3)CC2)c1	-1%	7	-22%	13µM*	-5%	-6
CCn1nc(-c2ccccc2)c(-c2ccccc2)c(C(=O)Nc2nc(C)c(C(C)=O)s2)c1=O	7%	.	-13%	4.5µM*	.	.
COc1ccc(SCc2cc(=O)c3cc(Cl)ccc3[nH]2)cc1	1%	.	-2%	-28%	.	.
CCCCC(=O)Nc1nnc(SCc2cc(=O)n3cc(C)ccc3n2)s1	2%	.	-2%	2%	.	.
CCC(c1ccccc1)c1nnc(NC(=O)c2ccco2)s1 (centres undefined)	0%	0	6%	10%	-1%	-117*
CC(=O)N(c1ccc(Cl)cc1)c1cn(C(C)=O)c2ccccc12	-10%	-13	-1%	?	0%	2
SMILES	GLS inhibitor	KCNH2 WT inh	HEK293 tox	GLP-1R inv ag	GLP1R ag	KCNH2 3.1 inh
Cn1c(=O)c2[nH]c(C3CCC3)nc2n(C)c1=O	3%	-7	24%	11%	1%	-6
CCn1nc(-c2ccccc2)c(-c2ccccc2)c(C(=O)Nc2ccc(NC(C)=O)cc2)c1=O	4%	.	1%	-1%	.	.
CCOc1ccc2nc(NC(=O)CN3CCC(n4nnc5cc(F)ccc54)CC3)sc2c1	5%	-10	6%	?	-27%	-89*
COc1ccc(Cn2c(CCC(=O)NCc3ccc(Cl)cc3)nc3cccnc32)cc1	-1%	.	-3%	-8%	.	.
COc1ccc2c(c1)CCc1c-2n[nH]c1C(=O)NCCC(C)C	-3%	2	-2%	7.9µM*	-3%	-17
Cc1ccccc1-c1nn2c(=O)cc(CN3CCN(C(=O)c4ccccc4Br)CC3)nc2s1	2%	.	16%	4%	.	.
CCOC(=O)/C(=N\Nc1cc(Cl)ccc1Cl)N1CCOCC1	24%	5	-3%	-17%	11%	8
CNC(=O)C(C)NS(=O)(=O)c1ccc(F)cc1 (centres undefined)	-1%	-91*	10%	0%	-13%	-4
O=C(Nc1ccc(-c2nc3ncccc3o2)cc1)c1ccco1	?	1	16%	41%	5%	-81*
CN(c1ccccc1)S(=O)(=O)c1cccc(NC(=O)COc2cccc([N+](=O)[O-])c2)c1	16%	31	-7%	10µM*	-1%	-26
O=C(CCCCn1c(=O)c2ccccc2n(Cc2ccccc2F)c1=O)NCc1ccccc1Cl	-6%	.	3%	3%	-1%	.
CCN(CC)c1nn2c(=O)c(C(=O)NCc3ccc(N(C)C)cc3)cnc2s1	6%	.	-2%	-9%	.	.
Cc1ccc(S(=O)(=O)N2CCN(C(=O)COC(=O)c3oc4ccccc4c3C)CC2)cc1	-5%	-2	-5%	20%	4%	-21
S=C(NCc1ccco1)Nc1cc(Cl)c(Cl)cc1Cl	19%	27	-29%	?	-17%	-6
O=C(C(=Cc1ccc(F)cc1)c1ccccc1)c1ccc(O)cc1	11µM*	-1	?	?	-6%	0
NC(=O)[C@@H]1CC2(CC(c3cccc(NC(=O)COc4ccc(Cl)cc4)c3)=NO2)CN1C(=O)COc1ccc(Cl)cc1 (some centres undefined)	-3%	-13	-26%	11µM*	-2%	-8
COc1ccc(N2CC(O)(c3ccc(OC(F)F)cc3)[N+]3=C2CCCC3)cc1 (centres undefined)	2%	-86*	7%[7.66 µM]	-10%[7.66 µM]	0%	-73*
Cc1cc(=O)c(C(=O)O)cn1Nc1ccc(Cl)cc1	10%	-1	-9%	0%	-12%	10
Cc1ccc(CSc2nc(-c3ccccc3C)nc3c2Cc2c(CO)cnc(C)c2O3)cc1	-23%	.	-25%	?	.	.
COc1cc(CNc2ccc(N3CCN(C(C)=O)CC3)cc2)ccc1OCc1ccccc1	13µM*	6	-6%	-13%	16%	-8
